# Laboratory results: PMC7862700, “An all-to-all approach to the identification of sequence-specific readers for epigenetic DNA modifications on cytosine”
# What was measured:
# Experiment in all cases: DAPPL (digital affinity profiling via proximity ligation, sequencing); 10 mM Tris-HCl pH 7.5, 50 mM NaCl, 1 mM DTT, 4% glycerol, room temperature, 30 min; GST-TFs on glutathione beads, 16-mer random dsDNA library, 0.1% formaldehyde crosslink after washing; high values mean tight binding
# Conditions in all cases: protein: recombinant; tags: N-terminal GST; dsDNA, one strand shown
# [1] = target: T1, ELK1 (Homo sapiens, UniProt P19419 1-428)
# T1 sequence: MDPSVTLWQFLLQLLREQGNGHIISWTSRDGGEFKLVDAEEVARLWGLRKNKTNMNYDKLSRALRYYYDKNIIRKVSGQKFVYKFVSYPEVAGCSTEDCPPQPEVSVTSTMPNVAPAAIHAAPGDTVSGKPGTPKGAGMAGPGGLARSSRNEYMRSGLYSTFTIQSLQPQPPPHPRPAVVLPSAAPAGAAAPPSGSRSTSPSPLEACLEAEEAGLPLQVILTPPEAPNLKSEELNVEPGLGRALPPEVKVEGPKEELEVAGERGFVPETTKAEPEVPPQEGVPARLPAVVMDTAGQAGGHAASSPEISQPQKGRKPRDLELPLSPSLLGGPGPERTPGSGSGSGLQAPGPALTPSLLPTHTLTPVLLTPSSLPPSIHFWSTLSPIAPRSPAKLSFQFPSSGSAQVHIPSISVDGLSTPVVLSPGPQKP
# Procedure, shortened: (§1)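 Pools were built from human transcription factors expressed in yeast as GST fusions, captured on glutathione beads and DNA-barcoded, along with a tag-only sample. Incubation with 200 nmole of a 16-mer random double-stranded DNA library lasted 30 min at room temperature in Tris/NaCl/DTT/glycerol buffer, and was followed by washing, 0.1% formaldehyde crosslinking, proximity ligation, PCR amplification and Illumina NextSeq500 sequencing. Binding signal is the quotient of each hexamer's read frequency for a factor and its frequency for the tag-only sample.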
# [2] = target: T2, ERG (Homo sapiens, UniProt P11308 1-479)
# T2 sequence: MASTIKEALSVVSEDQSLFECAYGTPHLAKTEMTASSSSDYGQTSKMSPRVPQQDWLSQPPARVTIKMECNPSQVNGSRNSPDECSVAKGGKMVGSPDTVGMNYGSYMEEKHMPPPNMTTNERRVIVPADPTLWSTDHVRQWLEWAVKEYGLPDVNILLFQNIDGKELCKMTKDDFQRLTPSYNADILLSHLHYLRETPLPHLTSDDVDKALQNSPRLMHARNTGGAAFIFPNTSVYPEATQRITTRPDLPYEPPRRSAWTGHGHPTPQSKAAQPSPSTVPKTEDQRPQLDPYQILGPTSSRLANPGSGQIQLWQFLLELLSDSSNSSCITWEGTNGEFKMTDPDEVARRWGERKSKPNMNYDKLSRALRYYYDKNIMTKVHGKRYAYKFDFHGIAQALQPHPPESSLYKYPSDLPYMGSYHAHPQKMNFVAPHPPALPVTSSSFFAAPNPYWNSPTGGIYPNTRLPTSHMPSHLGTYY
# Procedure, shortened: as §1
# [3] = target: ELF1 (Homo sapiens, UniProt P32519 1-619)
# Sequence of ELF1 (P32519 whole entry): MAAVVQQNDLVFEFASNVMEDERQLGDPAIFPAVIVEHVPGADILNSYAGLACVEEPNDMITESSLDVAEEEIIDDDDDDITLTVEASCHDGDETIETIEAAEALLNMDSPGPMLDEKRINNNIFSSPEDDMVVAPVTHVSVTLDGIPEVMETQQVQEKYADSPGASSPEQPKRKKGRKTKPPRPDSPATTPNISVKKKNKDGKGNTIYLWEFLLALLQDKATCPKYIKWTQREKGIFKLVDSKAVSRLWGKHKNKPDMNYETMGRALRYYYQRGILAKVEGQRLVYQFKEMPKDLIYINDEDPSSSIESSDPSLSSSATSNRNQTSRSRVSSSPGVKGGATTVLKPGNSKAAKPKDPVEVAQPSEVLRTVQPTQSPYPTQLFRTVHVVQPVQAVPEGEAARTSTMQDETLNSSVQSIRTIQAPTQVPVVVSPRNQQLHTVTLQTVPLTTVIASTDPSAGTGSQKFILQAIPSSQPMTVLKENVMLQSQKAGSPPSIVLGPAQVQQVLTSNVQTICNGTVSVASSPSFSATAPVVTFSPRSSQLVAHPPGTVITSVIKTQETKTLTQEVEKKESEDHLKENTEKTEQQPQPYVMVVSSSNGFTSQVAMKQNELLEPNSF
# Procedure, shortened: as §1
# [4] = target: T3, EHF (Homo sapiens, UniProt Q9NZC4 1-300)
# T3 sequence: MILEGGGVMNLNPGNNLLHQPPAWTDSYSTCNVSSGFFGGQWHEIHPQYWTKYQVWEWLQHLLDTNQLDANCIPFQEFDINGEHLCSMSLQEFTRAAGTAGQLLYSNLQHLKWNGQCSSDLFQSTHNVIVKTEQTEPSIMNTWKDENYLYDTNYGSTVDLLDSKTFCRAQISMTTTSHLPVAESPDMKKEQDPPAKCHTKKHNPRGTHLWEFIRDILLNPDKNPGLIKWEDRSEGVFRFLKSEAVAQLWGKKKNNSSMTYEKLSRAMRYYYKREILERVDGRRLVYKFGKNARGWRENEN
# Procedure, shortened: as §1
# [5] = target: SPI1 (Homo sapiens, UniProt P17947 1-270)
# Procedure, shortened: as §1
# [6] = target: SPIB (Homo sapiens, UniProt Q01892 1-262)
# Sequence of SPIB (Q01892 whole entry): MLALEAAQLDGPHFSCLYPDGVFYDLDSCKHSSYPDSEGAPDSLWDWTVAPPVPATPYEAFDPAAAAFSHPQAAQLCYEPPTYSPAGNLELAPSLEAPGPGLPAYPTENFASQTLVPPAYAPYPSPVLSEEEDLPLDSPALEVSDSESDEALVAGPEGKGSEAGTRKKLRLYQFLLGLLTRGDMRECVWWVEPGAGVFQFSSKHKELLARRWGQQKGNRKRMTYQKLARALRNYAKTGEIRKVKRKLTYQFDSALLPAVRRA
# Procedure, shortened: as §1
# [7] = target: T4, FEV (Homo sapiens, UniProt Q99581 1-238)
# T4 sequence: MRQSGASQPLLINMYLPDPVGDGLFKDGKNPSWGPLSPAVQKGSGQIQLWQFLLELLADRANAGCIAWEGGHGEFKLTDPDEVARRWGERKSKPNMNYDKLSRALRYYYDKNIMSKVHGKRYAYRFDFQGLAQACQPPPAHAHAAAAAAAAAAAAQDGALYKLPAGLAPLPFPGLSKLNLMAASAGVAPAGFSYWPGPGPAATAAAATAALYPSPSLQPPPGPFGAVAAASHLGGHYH
# Procedure, shortened: as §1
# [8] = target: ETV5 (Homo sapiens, UniProt P41161 1-510)
# Sequence of ETV5 (P41161 whole entry): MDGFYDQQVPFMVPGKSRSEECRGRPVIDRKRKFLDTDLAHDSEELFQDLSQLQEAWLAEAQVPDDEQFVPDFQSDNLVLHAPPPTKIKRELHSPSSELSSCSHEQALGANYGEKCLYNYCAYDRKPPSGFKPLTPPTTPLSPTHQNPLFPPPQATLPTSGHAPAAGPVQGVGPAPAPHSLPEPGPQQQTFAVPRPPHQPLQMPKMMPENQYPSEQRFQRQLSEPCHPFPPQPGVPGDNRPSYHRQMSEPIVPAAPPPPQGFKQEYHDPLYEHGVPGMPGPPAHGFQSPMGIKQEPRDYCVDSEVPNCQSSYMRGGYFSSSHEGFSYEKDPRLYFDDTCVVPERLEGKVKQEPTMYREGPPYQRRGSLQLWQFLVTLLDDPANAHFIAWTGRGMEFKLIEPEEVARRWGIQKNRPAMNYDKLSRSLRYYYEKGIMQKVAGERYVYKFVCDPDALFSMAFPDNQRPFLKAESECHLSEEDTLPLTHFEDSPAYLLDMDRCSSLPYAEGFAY
# Procedure, shortened: as §1
# [9] = target: ELF4 (Homo sapiens, UniProt Q99607 1-663)
# Sequence of ELF4 (Q99607 whole entry): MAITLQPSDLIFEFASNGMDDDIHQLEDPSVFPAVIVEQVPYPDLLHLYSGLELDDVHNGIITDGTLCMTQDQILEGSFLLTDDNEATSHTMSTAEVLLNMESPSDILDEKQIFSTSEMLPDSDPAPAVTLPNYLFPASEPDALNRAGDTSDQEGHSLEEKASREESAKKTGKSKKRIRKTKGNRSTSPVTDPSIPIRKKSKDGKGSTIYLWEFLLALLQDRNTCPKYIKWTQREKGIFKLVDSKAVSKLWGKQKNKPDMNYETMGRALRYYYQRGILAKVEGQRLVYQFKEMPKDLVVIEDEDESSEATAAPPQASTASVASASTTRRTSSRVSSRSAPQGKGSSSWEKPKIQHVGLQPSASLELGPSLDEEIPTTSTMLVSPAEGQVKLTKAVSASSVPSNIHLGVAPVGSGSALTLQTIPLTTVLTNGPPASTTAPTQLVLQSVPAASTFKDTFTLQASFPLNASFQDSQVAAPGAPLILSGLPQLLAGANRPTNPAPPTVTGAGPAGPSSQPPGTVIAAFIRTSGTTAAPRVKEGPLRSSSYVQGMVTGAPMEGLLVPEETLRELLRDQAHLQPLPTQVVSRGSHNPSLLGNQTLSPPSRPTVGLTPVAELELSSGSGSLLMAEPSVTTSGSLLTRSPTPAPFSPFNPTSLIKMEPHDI
# Procedure, shortened: as §1
# [10] = target: T5, ELK4 (Homo sapiens, UniProt P28324-2 1-405)
# T5 sequence: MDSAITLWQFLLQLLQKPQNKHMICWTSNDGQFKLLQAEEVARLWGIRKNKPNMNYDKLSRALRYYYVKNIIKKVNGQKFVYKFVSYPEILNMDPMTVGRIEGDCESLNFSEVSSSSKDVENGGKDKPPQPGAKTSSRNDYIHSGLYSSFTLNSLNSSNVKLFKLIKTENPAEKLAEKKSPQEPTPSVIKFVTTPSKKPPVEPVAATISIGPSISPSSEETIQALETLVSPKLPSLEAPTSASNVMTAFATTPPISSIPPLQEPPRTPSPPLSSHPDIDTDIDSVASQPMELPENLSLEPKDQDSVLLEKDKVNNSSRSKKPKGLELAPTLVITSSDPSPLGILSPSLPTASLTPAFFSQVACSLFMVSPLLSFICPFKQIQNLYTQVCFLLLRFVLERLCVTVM
# Procedure, shortened: as §1
# [11] = target: T6, ELF3 (Homo sapiens, UniProt P78545 1-371)
# T6 sequence: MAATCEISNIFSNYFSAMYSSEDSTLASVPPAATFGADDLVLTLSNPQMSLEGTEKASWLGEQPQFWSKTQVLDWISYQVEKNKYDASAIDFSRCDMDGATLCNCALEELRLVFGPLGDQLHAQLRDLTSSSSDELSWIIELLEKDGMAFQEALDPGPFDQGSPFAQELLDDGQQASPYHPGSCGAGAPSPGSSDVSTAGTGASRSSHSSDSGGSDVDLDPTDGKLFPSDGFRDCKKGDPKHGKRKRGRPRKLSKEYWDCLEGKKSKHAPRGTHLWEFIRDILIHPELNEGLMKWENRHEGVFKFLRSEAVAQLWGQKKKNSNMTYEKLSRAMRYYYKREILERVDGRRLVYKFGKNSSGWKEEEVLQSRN
# Procedure, shortened: as §1
# [12] = target: ETV1 (Homo sapiens, UniProt P50549 1-477)
# Sequence of ETV1 (P50549 whole entry): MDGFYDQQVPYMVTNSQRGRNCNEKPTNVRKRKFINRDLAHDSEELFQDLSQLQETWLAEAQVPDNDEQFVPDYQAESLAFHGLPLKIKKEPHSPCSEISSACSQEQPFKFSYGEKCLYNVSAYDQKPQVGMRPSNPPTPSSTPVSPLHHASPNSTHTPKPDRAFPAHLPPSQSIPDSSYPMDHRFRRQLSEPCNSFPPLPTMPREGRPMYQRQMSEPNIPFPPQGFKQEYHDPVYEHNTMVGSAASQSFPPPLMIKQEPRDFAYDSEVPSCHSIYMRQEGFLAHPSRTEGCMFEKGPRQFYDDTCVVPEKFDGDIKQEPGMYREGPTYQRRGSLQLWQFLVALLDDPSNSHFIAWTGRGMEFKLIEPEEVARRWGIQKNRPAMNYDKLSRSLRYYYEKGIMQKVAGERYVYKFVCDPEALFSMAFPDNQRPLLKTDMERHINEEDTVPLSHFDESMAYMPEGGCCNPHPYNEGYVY
# Procedure, shortened: as §1
# [13] = target: T7, ERF (Homo sapiens, UniProt P50548 1-548)
# T7 sequence: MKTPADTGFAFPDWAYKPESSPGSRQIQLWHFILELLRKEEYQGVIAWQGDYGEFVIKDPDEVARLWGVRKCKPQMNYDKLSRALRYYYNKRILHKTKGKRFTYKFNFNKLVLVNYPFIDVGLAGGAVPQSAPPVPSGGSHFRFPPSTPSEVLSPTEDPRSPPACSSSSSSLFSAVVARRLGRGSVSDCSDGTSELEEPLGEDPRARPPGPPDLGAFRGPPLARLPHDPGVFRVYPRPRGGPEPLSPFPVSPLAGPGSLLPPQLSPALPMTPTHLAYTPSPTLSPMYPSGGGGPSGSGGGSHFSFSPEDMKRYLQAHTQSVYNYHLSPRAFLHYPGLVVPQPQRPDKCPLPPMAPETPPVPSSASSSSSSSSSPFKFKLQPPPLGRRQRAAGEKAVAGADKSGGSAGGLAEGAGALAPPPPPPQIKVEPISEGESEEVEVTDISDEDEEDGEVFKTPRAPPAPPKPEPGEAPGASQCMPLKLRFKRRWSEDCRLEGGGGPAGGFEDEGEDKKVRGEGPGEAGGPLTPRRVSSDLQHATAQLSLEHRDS
# Procedure, shortened: as §1
# [14] = target: T8, ETV3L (Homo sapiens, UniProt Q6ZN32 1-361)
# T8 sequence: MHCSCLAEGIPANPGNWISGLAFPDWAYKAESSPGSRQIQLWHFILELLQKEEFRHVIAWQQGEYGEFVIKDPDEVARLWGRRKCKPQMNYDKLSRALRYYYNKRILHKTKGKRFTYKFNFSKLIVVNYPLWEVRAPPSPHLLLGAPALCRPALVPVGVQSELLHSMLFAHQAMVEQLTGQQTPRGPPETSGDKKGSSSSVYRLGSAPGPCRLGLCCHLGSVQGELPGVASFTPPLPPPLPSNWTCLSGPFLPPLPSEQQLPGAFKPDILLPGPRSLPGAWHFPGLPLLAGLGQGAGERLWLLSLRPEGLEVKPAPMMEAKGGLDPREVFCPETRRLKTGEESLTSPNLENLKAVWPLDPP
# Procedure, shortened: as §1
# [15] = target: T9, ETS2 (Homo sapiens, UniProt P15036 1-469)
# T9 sequence: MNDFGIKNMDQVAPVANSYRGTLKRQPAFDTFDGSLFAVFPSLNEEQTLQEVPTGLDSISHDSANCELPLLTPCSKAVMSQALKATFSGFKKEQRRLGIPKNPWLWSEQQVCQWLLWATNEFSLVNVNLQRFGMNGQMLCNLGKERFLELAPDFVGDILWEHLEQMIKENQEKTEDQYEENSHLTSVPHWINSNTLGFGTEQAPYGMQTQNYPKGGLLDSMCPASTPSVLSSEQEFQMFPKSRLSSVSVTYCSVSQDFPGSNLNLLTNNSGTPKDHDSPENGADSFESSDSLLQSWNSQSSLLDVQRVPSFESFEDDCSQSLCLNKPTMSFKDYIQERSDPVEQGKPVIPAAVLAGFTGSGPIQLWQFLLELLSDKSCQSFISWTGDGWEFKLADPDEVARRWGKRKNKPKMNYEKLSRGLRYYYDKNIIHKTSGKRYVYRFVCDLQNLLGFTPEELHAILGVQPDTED
# Procedure, shortened: as §1
# [16] = target: T10, SPDEF (Homo sapiens, UniProt O95238 1-335)
# T10 sequence: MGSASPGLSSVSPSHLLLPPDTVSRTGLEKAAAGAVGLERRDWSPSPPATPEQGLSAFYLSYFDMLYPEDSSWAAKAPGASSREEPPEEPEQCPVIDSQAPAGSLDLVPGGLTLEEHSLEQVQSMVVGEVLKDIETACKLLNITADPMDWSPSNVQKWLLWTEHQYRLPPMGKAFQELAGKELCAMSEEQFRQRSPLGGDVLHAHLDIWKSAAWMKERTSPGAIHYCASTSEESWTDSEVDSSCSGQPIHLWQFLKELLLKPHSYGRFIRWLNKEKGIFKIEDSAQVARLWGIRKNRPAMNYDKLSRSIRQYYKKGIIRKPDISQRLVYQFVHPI
# Procedure, shortened: as §1
# [17] = target: T11, ETV7 (Homo sapiens, UniProt Q9Y603 1-341)
# T11 sequence: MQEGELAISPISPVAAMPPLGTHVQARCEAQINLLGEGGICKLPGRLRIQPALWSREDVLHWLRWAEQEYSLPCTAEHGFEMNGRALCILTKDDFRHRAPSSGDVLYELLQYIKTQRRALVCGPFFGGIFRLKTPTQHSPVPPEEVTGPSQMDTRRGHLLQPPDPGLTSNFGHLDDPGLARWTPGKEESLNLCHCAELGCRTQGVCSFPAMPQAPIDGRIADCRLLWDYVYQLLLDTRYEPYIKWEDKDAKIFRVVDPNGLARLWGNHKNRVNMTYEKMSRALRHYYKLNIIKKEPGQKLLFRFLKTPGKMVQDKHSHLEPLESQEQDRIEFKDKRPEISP
# Procedure, shortened: as §1
# [18] = target: T12, ETV3 (Homo sapiens, UniProt P41162-2 1-143)
# T12 sequence: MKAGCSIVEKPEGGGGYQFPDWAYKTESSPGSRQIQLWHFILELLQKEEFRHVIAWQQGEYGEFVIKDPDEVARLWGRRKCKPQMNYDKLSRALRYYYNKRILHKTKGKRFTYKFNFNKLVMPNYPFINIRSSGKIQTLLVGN
# Procedure, shortened: as §1
# [19] = target: ETV6 (Homo sapiens, UniProt P41212 1-452)
# Sequence of ETV6 (P41212 whole entry): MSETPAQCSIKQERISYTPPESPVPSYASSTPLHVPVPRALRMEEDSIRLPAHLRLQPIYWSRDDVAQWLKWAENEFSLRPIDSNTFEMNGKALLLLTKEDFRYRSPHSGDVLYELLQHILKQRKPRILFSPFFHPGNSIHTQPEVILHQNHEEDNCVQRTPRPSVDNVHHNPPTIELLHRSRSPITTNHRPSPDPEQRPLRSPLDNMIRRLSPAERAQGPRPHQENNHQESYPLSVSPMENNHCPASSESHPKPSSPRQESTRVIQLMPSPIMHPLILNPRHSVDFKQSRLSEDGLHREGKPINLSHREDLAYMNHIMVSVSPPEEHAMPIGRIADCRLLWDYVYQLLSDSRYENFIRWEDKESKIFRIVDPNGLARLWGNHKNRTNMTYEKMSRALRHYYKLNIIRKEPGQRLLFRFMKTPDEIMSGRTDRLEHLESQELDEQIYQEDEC
# Procedure, shortened: as §1
sequence,measurement,setting,value
CCCCTA,binding signal,[1],"1.07 fold enrichment (6-mer frequency, TF over GST control)"
same,binding signal,[2],"1.05 fold enrichment (6-mer frequency, TF over GST control)"
same,binding signal,[3],"1.18 fold enrichment (6-mer frequency, TF over GST control)"
same,binding signal,[4],"1.17 fold enrichment (6-mer frequency, TF over GST control)"
same,binding signal,[5],"1.08 fold enrichment (6-mer frequency, TF over GST control)"
same,binding signal,[6],"1.08 fold enrichment (6-mer frequency, TF over GST control)"
same,binding signal,[7],"1.13 fold enrichment (6-mer frequency, TF over GST control)"
same,binding signal,[8],"1.07 fold enrichment (6-mer frequency, TF over GST control)"
same,binding signal,[9],"1.2 fold enrichment (6-mer frequency, TF over GST control)"
same,binding signal,[10],"1.3 fold enrichment (6-mer frequency, TF over GST control)"
same,binding signal,[11],"1.3 fold enrichment (6-mer frequency, TF over GST control)"
same,binding signal,[12],"1.07 fold enrichment (6-mer frequency, TF over GST control)"
same,binding signal,[13],"1.04 fold enrichment (6-mer frequency, TF over GST control)"
same,binding signal,[14],"1.13 fold enrichment (6-mer frequency, TF over GST control)"
same,binding signal,[15],"1.05 fold enrichment (6-mer frequency, TF over GST control)"
same,binding signal,[16],"1.07 fold enrichment (6-mer frequency, TF over GST control)"
same,binding signal,[17],"1.06 fold enrichment (6-mer frequency, TF over GST control)"
same,binding signal,[18],"1.06 fold enrichment (6-mer frequency, TF over GST control)"
same,binding signal,[19],"1.22 fold enrichment (6-mer frequency, TF over GST control)"
